Test results: PubChem BioAssay (NCATS)
Inconclusive results are not listed. Active and inactive are the calls of the source. The call rests on the fitted dose curve; in most records, active means well fitted curve in the direction sought with a large enough effect; inconclusive means small, poorly fitted or top-dose-only effect, or another doubt; inactive means no such curve, though single readings can be large; an effect the other way counts as inactive or inconclusive.

Columns and labels:
[1] = qHTS of pediatric cancer cell lines to identify multiple opportunities for drug repurposing: Primary screen for Rh18 cells (AID 1347102); further: nearly all actives have a fitted effect of over 65% in size; further: potency means the concentration at half of the fitted maximal effect
Procedure, shortened: (§1)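 Cells (500-1,000/well) rested 5 h, then received compounds for 48 h; metabolically active cells were measured by CellTiter-Glo luminescence. Final concentrations spanned up to 46 µM (MIPE, 11-point) or 0.59 nM-46 µM (NPC, 8-point) in primary screens, 11-point in follow-ups.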

[2] = qHTS of pediatric cancer cell lines to identify multiple opportunities for drug repurposing: Primary screen for OHS-50 cells (AID 1347103); further: nearly all actives have a fitted effect of over 40% in size; further: potency means the concentration at half of the fitted maximal effect
Procedure, shortened: as §1

[3] = qHTS of pediatric cancer cell lines to identify multiple opportunities for drug repurposing: Primary screen for RD cells (AID 1347104); further: nearly all actives have a fitted effect of over 55% in size; further: potency means the concentration at half of the fitted maximal effect
Procedure, shortened: (§2)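 Primary screen of approved and investigational compounds on cells in growth media at 37 degrees C, 5% CO2. MIPE set at 11-point and NPC set at 8-point dilutions; viability scored by ATP-based luminescence at 48 hours.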

[4] = qHTS of pediatric cancer cell lines to identify multiple opportunities for drug repurposing: Primary screen for MG 63 (6-TG R) cells (AID 1347105); further: nearly all actives have a fitted effect of over 50% in size; further: potency means the concentration at half of the fitted maximal effect
Procedure, shortened: as §2

[5] = qHTS of pediatric cancer cell lines to identify multiple opportunities for drug repurposing: Primary screen for Rh41 cells (AID 1347108); further: nearly all actives have a fitted effect of over 70% in size; further: potency means the concentration at half of the fitted maximal effect;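 on activity change, negative = cytotoxic: luminescence drop marks cytotoxic hits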
Procedure, shortened: as §2

[6] = qHTS of pediatric cancer cell lines to identify multiple opportunities for drug repurposing: Confirmatory screen for A673 cells (AID 1347110);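 further: potency means the concentration at half of the fitted maximal effect; cells exposed to compound for 48 h before the viability read; nearly all actives have a fitted effect of over 65% in size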
Procedure, shortened: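 qHTS titration format: primary MIPE 0.78 nM-46 µM (11 pts), NPC 0.59 nM-46 µM; confirmation 11 pts. 48 h, CTG luminescence.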

[7] = qHTS of pediatric cancer cell lines to identify multiple opportunities for drug repurposing: Confirmatory screen for SK-N-MC cells (AID 1347111);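 further: potency means the concentration at half of the fitted maximal effect; cells exposed to compound for 48 h before the readout; nearly all actives have a fitted effect of over 70% in size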
Procedure, shortened: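 Seed 500-1,000 cells/well; rest 5 h at 37 degrees C. Pin-transfer compounds, 11-point titration. Incubate 48 h. Add CellTiter-Glo, 15 min RT, read luminescence.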

[8] = qHTS of pediatric cancer cell lines to identify multiple opportunities for drug repurposing: Confirmatory screen for BT-12 cells (AID 1347112); further: potency means the concentration at half of the fitted maximal effect; nearly all actives have a fitted effect of over 55% in size
Procedure, shortened: as §1

[9] = qHTS of pediatric cancer cell lines to identify multiple opportunities for drug repurposing: Confirmatory screen for LAN-5 cells (AID 1347113); further: potency means the concentration at half of the fitted maximal effect; nearly all actives have a fitted effect of over 65% in size
Procedure, shortened: as §1

[10] = qHTS of pediatric cancer cell lines to identify multiple opportunities for drug repurposing: Confirmatory screen for NB-EBc1 cells (AID 1347115);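 further: cells exposed to compound for 48 h before the viability read; nearly all actives have a fitted effect of over 45% in size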; further: potency means the concentration at half of the fitted maximal effect
Procedure, shortened: as §1

[11] = qHTS of pediatric cancer cell lines to identify multiple opportunities for drug repurposing: Confirmatory screen for BT-37 cells (AID 1347117); details: BT-37 pediatric cancer cells, viability; activity change, negative = cytotoxic: at 45.9 µM (top of the series); further: potency means the concentration at half of the fitted maximal effect; nearly all actives have a fitted effect of over 55% in size
Procedure, shortened: as §1

[12] = qHTS of pediatric cancer cell lines to identify multiple opportunities for drug repurposing: Confirmatory screen for TC32 cells (AID 1347118);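 further: potency means the concentration at half of the fitted maximal effect; cells exposed to compound for 48 h before the read; nearly all actives have a fitted effect of over 65% in size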
Procedure, shortened: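 Luminescent CellTiter-Glo read-out of metabolically active TC32 cells after 48 h compound exposure. Primary: MIPE 11-point, 0.78 nM–46 µM; NPC 8-point, 0.59 nM–46 µM. Confirmatory: 11-point dilutions.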

[13] = qHTS of pediatric cancer cell lines to identify multiple opportunities for drug repurposing: Confirmatory screen for control Hh wild type fibroblast cells (AID 1347121); further: potency means the concentration at half of the fitted maximal effect; nearly all actives have a fitted effect of over 70% in size
Procedure, shortened: as §1

[14] = qHTS of pediatric cancer cell lines to identify multiple opportunities for drug repurposing: Primary screen for control Hh wild type fibroblast cells (AID 1347106);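 further: a drop in luminescence marks cytotoxicity and a rise apparent proliferation; nearly all actives have a fitted effect of over 55% in size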
Procedure, shortened: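 Viability after 48 h compound treatment at 37C, 500-1,000 cells/well, read as ATP luminescence with CellTiter-Glo. Primary screens used 11-point (MIPE, 0.78 nM-46 µM) or 8-point (NPC, 0.59 nM-46 µM) final concentrations; follow-up screens used 11-point dilutions.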

[15] = qHTS of pediatric cancer cell lines to identify multiple opportunities for drug repurposing: Confirmatory screen for DAOY cells (AID 1347114)
Procedure, shortened: (§3)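 Viability measured as metabolically active cells via CellTiter-Glo luminescence following 48 hours of compound exposure, 11-point dilutions in confirmatory testing. 500-1,000 cells/well plated 5 hours before dosing; controls were DMSO and 2.3 µM bortezomib.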

[16] = qHTS of pediatric cancer cell lines to identify multiple opportunities for drug repurposing: Primary screen for Rh30 cells (AID 1347107); further: nearly all actives have a fitted effect of over 75% in size; further: potency means the concentration at half of the fitted maximal effect
Procedure, shortened: as §1

[17] = qHTS of pediatric cancer cell lines to identify multiple opportunities for drug repurposing: Confirmatory screen for U-2 OS cells (AID 1347122)
Procedure, shortened: as §1

[18] = qHTS of pediatric cancer cell lines to identify multiple opportunities for drug repurposing: Confirmatory screen for SJ-GBM2 cells (AID 1347116); further: potency means the concentration at half of the fitted maximal effect; nearly all actives have a fitted effect of over 60% in size
Procedure, shortened: as §3

[19] = qHTS of pediatric cancer cell lines to identify multiple opportunities for drug repurposing: Confirmatory screen for MG 63 (6-TG R) cells (AID 1347119)
Procedure, shortened: as §1

Measured: Potency

O=C(Nc1cc2cc[nH]c2cn1)c1ccccc1
active: [1] 11.8 µM | [2] 10.9 µM | [3] 14.8 µM | [4] 14.8 µM | [5] 18.7 µM | [6] 1.65 µM | [7] 2.61 µM | [8] 14.7 µM | [9] 14.7 µM | [10] 16.5 µM | [11] 9.27 µM | [12] 1.85 µM | [13] 14.7 µM

CN(C)c1ccc2cc(C(=O)N[C@@H](CCCN=C(N)CCl)C(=O)NCc3ccccc3)ccc2c1
inactive: [14]
active: [1] 20.9 µM | [2] 4.85 µM | [3] 13.2 µM | [5] 14.8 µM

COC1=C2C[C@@H](C)C[C@H](OC)[C@@H](O)[C@@H](C)C=C(C)[C@H](OC(N)=O)[C@@H](OC)C=CC=C(C)C(=O)NC(=CC1=O)C2=O
active: [1] 5.9 µM | [2] 6.85 µM | [3] 5.26 µM | [4] 14.8 µM | [5] 7.43 µM | [6] 2.61 µM | [7] 1.04 µM | [9] 1.47 µM | [15] 5.85 µM | [10] 9.27 µM | [11] 1.04 µM

COc1cccc2c1C(=O)c1c(O)c3c(c(O)c1C2=O)C[C@@](O)(C(=O)CO)C[C@H]3O[C@H]1C[C@H](N)[C@H](O)[C@H](C)O1
active: [1] 0.662 µM | [2] 0.611 µM | [3] 0.833 µM | [5] 0.743 µM | [6] 0.928 µM | [7] 0.414 µM | [8] 1.47 µM | [9] 0.369 µM | [15] 3.69 µM | [11] 0.293 µM | [12] 0.261 µM | [17] 13.1 µM
inactive: [16]

CNC(=O)Nc1ccc(-c2nc(N3CC4CCC(C3)O4)c3cnn(C4CCC5(CC4)OCCO5)c3n2)cc1
active: [1] 0.0935 µM | [2] 0.0217 µM | [3] 0.0526 µM | [4] 0.0118 µM | [16] 11.8 µM | [5] 0.0418 µM | [6] 1.04 µM | [7] 0.585 µM | [9] 0.585 µM | [18] 1.04 µM | [11] 0.104 µM | [19] 0.0329 µM | [17] 0.522 µM

COc1cc(O)c2c(c1)C1OC1C[C@H](O)[C@H](O)C(=O)C=CC[C@H](C)OC2=O (stereo partly drawn)
active: [1] 16.6 µM | [2] 19.3 µM | [3] 2.35 µM | [4] 18.7 µM | [5] 11.8 µM | [6] 11.7 µM | [7] 9.27 µM | [8] 16.5 µM | [9] 7.37 µM | [15] 16.5 µM | [10] 5.85 µM | [18] 5.85 µM | [11] 14.7 µM | [19] 5.85 µM

CCN(CC)CCNC(=O)c1c(C)[nH]c(C=C2C(=O)Nc3ccc(F)cc32)c1C
inactive: [10]
active: [1] 17.1 µM | [2] 1.4 µM | [3] 9.59 µM | [4] 13.6 µM | [16] 27 µM | [5] 13.6 µM | [6] 10.7 µM | [8] 33.9 µM | [9] 10.7 µM | [15] 17 µM | [19] 13.5 µM | [17] 24 µM

Cc1cnc(Nc2ccc(N3CCN(C)CC3)cc2)nc1Nc1cccc(S(=O)(=O)NC(C)(C)C)c1
active: [1] 3.32 µM | [2] 1.09 µM | [3] 5.26 µM | [4] 7.43 µM | [5] 5.9 µM | [6] 4.65 µM | [7] 3.29 µM | [8] 16.5 µM | [9] 7.37 µM | [15] 18.5 µM | [10] 14.7 µM | [11] 5.85 µM | [19] 2.93 µM | [13] 14.7 µM

CN1[C@H]2CC(OC(=O)[C@@H](CO)c3ccccc3)C[C@H]1[C@H]1O[C@H]12 (stereo partly drawn)
inactive: [1] | [2] | [3] | [4] | [5]

Cc1onc(-c2ccccc2)c1C(=O)N[C@@H]1C(=O)N2[C@@H](C(=O)O)C(C)(C)S[C@@H]12
inactive: [1] | [2] | [4] | [14]

Nc1ccc(C(=O)Nc2cccc(-c3nc(N4CCOCC4)c4oc5ncccc5c4n3)c2)cn1
active: [1] 14.8 µM | [2] 6.11 µM | [3] 10.5 µM
inactive: [14]

C=CC(=O)N1CCc2ccc(-n3c(=O)ccc4cnc5ccc(-c6cnn(C)c6)cc5c43)cc21
active: [1] 8.33 µM | [2] 8.63 µM | [3] 4.69 µM | [4] 2.96 µM | [5] 3.72 µM | [6] 14.7 µM | [7] 5.22 µM | [9] 2.93 µM | [15] 9.27 µM | [11] 4.65 µM

COc1cc2c(cc1OC)[C@@H]1C(=O)c3ccc4c(c3O[C@@H]1CO2)C=CC(C)(C)O4
inactive: [1]
active: [2] 0.172 µM | [3] 0.264 µM | [6] 16.5 µM | [7] 2.33 µM | [8] 1.31 µM | [9] 3.69 µM | [15] 0.185 µM | [10] 0.827 µM | [11] 2.08 µM | [19] 0.104 µM | [13] 0.293 µM | [17] 0.329 µM

CN1CCc2c(c3ccccc3n2Cc2ccc(C(=O)NO)cc2)C1
inactive: [14]
active: [1] 18.7 µM | [2] 13.7 µM | [3] 16.6 µM | [16] 20.9 µM | [5] 13.2 µM
